The nature of assay [1]: qHTS profiling for inhibitors of Plasmodium falciparum proliferation (AID 504749). Also: nearly all actives have a fitted effect of over 60% in size. Also: potency is read from the fitted curve at half-maximal effect.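 As to activity, negative = inhibition: 0% = DMSO vehicle and full inhibition = artemisinin control.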 The settings on record: P. falciparum in erythrocytes, SYBR Green DNA, 72 h, at 28.7 µM (top of the series). Summed up:
(§1)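 P. falciparum-infected erythrocytes (0.3% parasitemia, 2.5% hematocrit) incubated with compound 72 h at 37 C, 5% CO2. Parasite DNA detected by SYBR Green after lysis, overnight at room temperature; normalised to 0.29 uM artemisinin and DMSO.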
In general terms: qHTS replaces the single test concentration by a dilution series.

Another assay deals with 3D7. The assay is described as above. The settings on record: P. falciparum in erythrocytes, SYBR Green DNA, 72 h; series mostly up to 28.7 µM. Summed up:
as §1

Another assay has as its system 7G8. The description is as above. Conditions: P. falciparum in erythrocytes, SYBR Green DNA, 72 h; series mostly up to 28.7 µM. Put shortly:
as §1

Another assay relates to AA1029. Described as above. Conditions: P. falciparum in erythrocytes, SYBR Green DNA, 72 h; series mostly up to 28.7 µM. Summed up:
as §1

In another assay the test system is AS120. The description is as above. The settings on record: P. falciparum in erythrocytes, SYBR Green DNA, 72 h; series mostly up to 28.7 µM. Summed up: as §1
Another assay has as its system ATS189. Described as above. Conditions: P. falciparum in erythrocytes, SYBR Green DNA, 72 h; series mostly up to 28.7 µM. Put shortly: as §1
Another assay concerns ATS95. The assay is described as above. Conditions: P. falciparum in erythrocytes, SYBR Green DNA, 72 h; series mostly up to 28.7 µM. Summed up:
as §1

A further assay deals with C2A. The assay is described as above. Conditions: P. falciparum in erythrocytes, SYBR Green DNA, 72 h; series mostly up to 28.7 µM. Summed up: as §1
The next assay relates to CP185. The assay is described as above. The settings on record: P. falciparum in erythrocytes, SYBR Green DNA, 72 h; series mostly up to 28.7 µM. Put shortly: as §1
The test system of another assay is CP191. Described as above. Conditions: P. falciparum in erythrocytes, SYBR Green DNA, 72 h; series mostly up to 28.7 µM. Summed up:
as §1

Another assay has as its system CP192. Described as above. Conditions: P. falciparum in erythrocytes, SYBR Green DNA, 72 h; series mostly up to 28.7 µM. Summed up:
as §1

The test system of the next assay is CP194. The description is as above. Conditions: P. falciparum in erythrocytes, SYBR Green DNA, 72 h; series mostly up to 28.7 µM. Summed up: as §1
For another assay, the system named is CP201. Described as above. Conditions: P. falciparum in erythrocytes, SYBR Green DNA, 72 h; series mostly up to 28.7 µM. Put shortly:
as §1

Assay [2] in a line: qHTS drug screen for cell cycle checkpoint inhibitors in PARPi-resistant BRCA-mutant ovarian cancer cell lines. (AID 1963452; calls by dose curve). The settings on record: PEO1/OlaR viability, CellTiter-Glo luminescence, 96 h, stronger effect = lower value. Summed up: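 PEO1, PEO4 and PEO1/OlaR ovarian cancer cells, 600 per well, exposed 96 h at 37C to a dilution series. Viability read by CellTiter-Glo luminescence, normalized to DMSO and empty wells; activity summarized as Z-AUC.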

[3] abbreviates: measured here: PEO1 parental Z-AUC.

Results filed as inconclusive are left out. The source made the active and inactive calls. Unless noted, calls follow the shape of the dose curve; as a rule, active = well fitted inhibition curve with a large enough effect; inconclusive = small, poorly fitted or top-dose-only effect; inactive = flat fitted curve, though single readings scatter.

Turning to `O=[N+]([O-])c1ccccc1`, the activity, negative = inhibition in assay [1] (parasite line A) was -4.98% (inactive); in assay [1] (parasite line B) it was 4.83% (inactive). Further, the Potency result with 3D7, with 7G8, in the assay on AA1029, with AS120, in the assay on ATS189 and in the assay with ATS95 was “inactive” each time. In addition, the Potency result in the assay on C2A, in the assay with CP185, with CP191, in the assay on CP192, with CP194 and in the assay on CP201 was “inactive” each time.
With `Oc1cc(Cl)c(Cl)cc1Cl`, the activity, negative = inhibition in [1] (parasite line A) is 4.1% (inactive); in assay [1] (parasite line B) it was -8.4% (inactive). Also, the Potency entry in the assay on 3D7, with AA1029, in the assay with AS120, with ATS189, with ATS95 and in the assay with C2A was “inactive” in each case. For the same compound, the Potency entry with CP185, in the assay with CP191, in the assay on CP192, in the assay on CP194 and with CP201 was “inactive” in each case. In addition, in the assay with 7G8, the Potency is 11.2 µM (active).
`COc1ccc2c(c1OC)C(=O)OC2C1c2cc3c(cc2CCN1C)OCO3` (centres undefined): the activity, negative = inhibition was 9.94% (inactive) in [1] (parasite line A) and 3.46% (inactive) in assay [1] (parasite line B). For the same compound, the Potency result in the assay with 3D7, in the assay with 7G8, in the assay with AA1029, in the assay on AS120, in the assay on ATS189 and in the assay on ATS95 was “inactive” in each case. Further, the Potency result in the assay with C2A, in the assay on CP185 and with CP191 was “inactive” each time.
For `O[C@H]1[C@H]2[C@H](O)CCCN2C[C@H]1O`, the values for the activity, negative = inhibition in [1] (parasite line A) and in assay [1] (parasite line B) were 9.76% (inactive) and 2.41% (inactive), respectively. For the same compound, the Potency entry in the assay on 3D7, with 7G8, in the assay on AA1029, in the assay with AS120, in the assay on ATS189 and in the assay with ATS95 was “inactive” in each case. Besides, the Potency entry with C2A, in the assay on CP185, in the assay on CP191, in the assay on CP192, with CP194 and with CP201 was “inactive” throughout.
On to `C[N+]1(C)C2CCC1CC(OC(=O)c1c[nH]c3ccccc13)C2` (centres undefined), for which the values for the activity, negative = inhibition in [1] (parasite line A) and in assay [1] (parasite line B) were 3.31% (inactive) and 10.8% (inactive), respectively. Further, the Potency result with 3D7, with 7G8, in the assay on AA1029, with AS120, in the assay on ATS189 and with ATS95 was “inactive” in each case. Besides, the Potency result with C2A, with CP185, in the assay on CP191, with CP192, with CP194 and with CP201 was “inactive” in each case.
As to `C=CCN=C=S`, the activity, negative = inhibition in [1] (parasite line A) is -3.28% (inactive); in assay [1] (parasite line B), 7.56% (inactive). Also, the Potency entry in the assay with 3D7, with 7G8, in the assay on AA1029, in the assay on AS120, in the assay with ATS189 and in the assay with ATS95 was “inactive” each time. Besides, the Potency result in the assay on C2A, in the assay on CP185 and in the assay with CP191 was “inactive” in each case.
Regarding `C[C@]12CC[C@H]3[C@@H](CC[C@@]45O[C@@H]4C(O)=C(C#N)C[C@]35C)[C@@H]1CC[C@@H]2O`, the values for the Z-AUC in [2], in assay [2] (setting [3]) and in [2] (measured here: PEO4 Z-AUC) were 0.0842 (inactive), 0.943 and 0.794, respectively.
For `COc1cc(C)[nH]c(=O)c1CNC(=O)c1c(C)n([C@H](C)C2CCOCC2)c2ccccc12` the same measures were 0.466 (inactive), 0.504 and 0.135.

Source of the values: PubChem BioAssay (NCATS).
